Structures are written as SMILES. Among all 20,000 compounds or so, about 25 (0.1%) were called active. Rule as the data show it: active = % bound below about 75%; inactive = the rest. The sample as a whole holds a higher share of actives than the screen did.

For the test, the target named is Nucleoprotein (Rift valley fever virus (strain ZH-548 M12)) (UniProt P21700). Put plainly: inhibitors of RVFV nucleoprotein–RNA binding, primary screen, biochemical, fluorescence polarization (AID 651828). The settings on record: RVFV N-RNA binding, stronger effect = lower value, concentration not given here. In general terms: Polarisation of emitted light reports the rotation of a fluorescent probe.
Sequence of Nucleoprotein (Rift valley fever virus (strain ZH-548 M12)) (P21700 whole entry, looked up): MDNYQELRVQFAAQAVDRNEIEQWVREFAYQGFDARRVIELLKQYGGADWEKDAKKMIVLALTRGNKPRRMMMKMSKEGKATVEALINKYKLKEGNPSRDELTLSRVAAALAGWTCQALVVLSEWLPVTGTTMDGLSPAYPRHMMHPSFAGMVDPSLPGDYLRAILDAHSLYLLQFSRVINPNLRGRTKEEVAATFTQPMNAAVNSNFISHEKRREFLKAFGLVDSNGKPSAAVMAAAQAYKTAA
Turning to `CC(C)CN1C(=O)C=CC1=O`, the % bound was 86.4% (inactive).

In the case of `Cc1nnsc1C(=O)Nc1ccc(C(N)=O)cc1`, the % bound is 96.7% (inactive).

With `COC(=O)c1ccc(COc2ccc3c(oc(=O)c4cc(OC)ccc43)c2C)o1`, the % bound was 87.4% (inactive).

With `c1ccc2c(c1)OC1OC2Oc2ccccc21`, the % bound is 98.8% (inactive).

`COc1cc(/C=C2/C(=N)N3N=C(c4ccccc4C)SC3=NC2=O)ccc1OC(=O)c1ccco1`: the % bound was 91.3% (inactive).

With `C=CCn1c(O)c(N=N)c2ccccc21`, the % bound was 97.3% (inactive).

`O=C(Nc1ccc2c(c1)OCC1CCCN21)C1=Cc2ccccc2OC1` (centres undefined): the % bound was 96.2% (inactive).

Regarding `O=S1(=O)CC(S(=O)(=O)c2ccccc2)c2ccccc21` (centres undefined), the % bound is 92.2% (inactive).

Consider `Cc1ccc(S(=O)(=O)NCc2csc(C)n2)c(C)c1`, for which the % bound is 105% (inactive).

`CS(=O)(=O)NCC(c1cccs1)N1CCc2ccccc21` (centres undefined): the % bound was 95.9% (inactive).

For `CC(=O)Nn1nc2c(n1)C(=NNC(=O)c1ccccc1)c1nn(NC(C)=O)nc1C2=NNC(=O)c1ccccc1`, the % bound was 98.5% (inactive).

Turning to `CP(=O)(O)CN1CCN(CP(C)(=O)O)CC1`, the % bound was 93% (inactive).

With `CN(C(=O)c1cc2cccnc2n(C)c1=O)c1ccccc1`, the % bound is 93.7% (inactive).

Turning to `CCOc1ccc(NC(=O)CSc2nc(=O)n(CCCN3CCOCC3)c3c2CCCC3)cc1`, the % bound is 105% (inactive).

For the compound `COc1ccc(-c2nc3c(c(=O)c4ccccc4n3C)c(=O)n2Cc2ccco2)cc1`, the % bound was 95.8% (inactive).

As for `Cc1cc(C)cc(C(=O)NC(=S)Nc2ccc3[nH]c(=O)[nH]c3c2)c1`, the % bound was 98.5% (inactive).

Take `N#Cc1c(NC(=S)NC(=O)c2ccco2)sc2c1CCCC2`: the % bound is 97.3% (inactive).

In the case of `COc1ccc(C2CC(=O)c3cnc(NCCN4CCOCC4)nc3C2)cc1` (centres undefined), the % bound is 89.7% (inactive).

Turning to `CCN(CC)C(=O)N1CC(C)CC(C)C1` (centres undefined), the % bound was 95.2% (inactive).

Turning to `Cc1[nH]c2ccccc2c1SCC(=O)Nc1nccs1`, the % bound was 108% (inactive).

Turning to `COc1cccc(CNc2ccc3c(c2)ncn3C)c1`, the % bound is 107% (inactive).

`O=C(CCN1C(=O)c2ccccc2C1=O)Oc1c(-c2ccco2)oc2ccccc2c1=O`: the % bound is 95% (inactive).

Take `O=C(OCCN1C(=O)c2ccccc2C1=O)Oc1ccccc1`: the % bound was 93.9% (inactive).

`CCC(=O)N=c1sc2cc(Br)ccc2n1CCOC`: the % bound is 101% (inactive).

Take `COc1ccc(C(=O)NCCc2cc3c(OC)ccc(OC)c3[nH]c2=O)cc1`: the % bound is 97.1% (inactive).

For `NC(=O)c1cccc(NC(=O)C(F)(F)F)c1`, the % bound was 108% (inactive).

Turning to `COC(=O)c1ccc(CN2CCCC(C)C2)cc1` (centres undefined), the % bound was 100% (inactive).

With `c1ccc2c(c1)CC(Nc1ccc3cn[nH]c3c1)C2`, the % bound is 84.9% (inactive).

In the case of `COc1ccc(CCC(=O)NCC#N)cc1`, the % bound is 86.2% (inactive).

For the compound `C=CCc1ccc(OCC(=O)ONN)c(OC)c1`, the % bound is 104% (inactive).

Turning to `CCCNC(=O)c1c(N)n(-c2ccccc2)c2nc3ccccc3nc12`, the % bound is 95.9% (inactive).

As to `Cc1ccccc1C(=O)Nc1cccc(N(C)C)c1`, the % bound is 99.1% (inactive).

With `CN(C)c1ccc(C=NCC(O)CN=Cc2ccc(N(C)C)cc2)cc1` (centres undefined), the % bound is 97.1% (inactive).

Consider `Cc1c(Cl)cccc1NC(=O)CCn1cnc2ccccc2c1=O`, for which the % bound was 81.8% (inactive).

With `O=C(Nc1ccccc1)C1CCCN(S(=O)(=O)c2ccccc2)C1` (centres undefined), the % bound is 98.9% (inactive).

In the case of `O=C(CCC(=O)c1ccccc1)c1ccccc1`, the % bound is 93.9% (inactive).

For the compound `O=C(CC(F)(F)F)Nc1ccccn1`, the % bound is 94% (inactive).

Take `O=C1c2ccc(-c3nc4ccccc4c(=O)o3)cc2C(=O)N1c1ccc2c(c1)OCO2`: the % bound was 90% (inactive).

As for `Cc1c(C(=O)NCCN2CCOCC2)sc2nc(-c3ccc(F)cc3)cn12`, the % bound was 97% (inactive).

Consider `COc1ccc(C(C)=CC(=O)C(C)(C)C)cc1`, for which the % bound was 96.7% (inactive).

`Cc1cccc(N2CCN(C(=O)N(C)C)CC2)c1C`: the % bound is 77.7% (inactive).

As for `Cc1nc(SCC#N)c2c3c(sc2n1)CCCC3`, the % bound is 103% (inactive).

For `CC(C)NC(=O)C(C)Oc1ccc(S(N)(=O)=O)cc1` (centres undefined), the % bound is 96.3% (inactive).

With `COc1cccc(-c2ccc(=O)n(CC(=O)NCc3ccccc3)n2)c1`, the % bound was 85% (inactive).

Regarding `O=C(CC(C(=O)O)n1cccn1)c1ccc(Br)cc1` (centres undefined), the % bound was 98.3% (inactive).

Turning to `COc1ccc(N2CCN(C(C)=C3C(=O)c4ccccc4C3=O)CC2)cc1`, the % bound is 96.4% (inactive).

For `CCC(=O)Nc1ccc(C(=O)n2nnc3ccccc32)cc1`, the % bound was 94.2% (inactive).

Take `CCC1CCC(N(CC)CCN(C)C)CC1` (centres undefined): the % bound is 112% (inactive).

On to `COCn1c(=O)[nH]c2ccccc21`, for which the % bound was 91.1% (inactive).

Regarding `COC(=O)C12CCC(C)(C(=O)O1)C2(C)C` (centres undefined), the % bound was 90.1% (inactive).

As to `Cc1cc(Cl)ccc1NNC(=O)c1snnc1C`, the % bound is 109% (inactive).

`CC1CCN(CC(=O)Nc2nccs2)CC1`: the % bound is 91.9% (inactive).

For the compound `CCCCN=Cc1c(O)n(-c2ccc(Cl)cc2)c(=O)[nH]c1=O`, the % bound is 85.2% (inactive).

Take `CCOC(=O)N1CCN(C(=O)CN(c2ccccc2)S(=O)(=O)c2ccc(F)cc2)CC1`: the % bound was 93.7% (inactive).

On to `Cc1nc(NNC(=O)c2ccccc2)cc(-c2ccccc2)n1`, for which the % bound is 91.7% (inactive).

Regarding `CN1CCC(N(C)C(=O)Nc2c[nH]c3ccccc23)CC1`, the % bound is 96.9% (inactive).

Turning to `CC(C)NS(=O)(=O)c1ccc(NC(=O)C2CCCCC2)cc1`, the % bound was 98% (inactive).

For `Cc1cc(C)c2c(N)c(-c3n[nH]c(=S)n3C)sc2n1`, the % bound is 98.2% (inactive).

`Nc1nc2nc(-c3ccccc3)cc(-c3ccccc3)n2n1`: the % bound is 92% (inactive).

As for `COc1ccc2oc(=O)c(S(=O)(=O)c3ccccc3)cc2c1`, the % bound is 85% (inactive).

For `O=C(CC1CCCC1)NCc1cn2ccsc2n1`, the % bound is 97.9% (inactive).

Turning to `Cc1onc(-c2ccccc2Cl)c1C(=O)N(Cc1nc(-c2ccccc2)no1)C(C)C`, the % bound is 89% (inactive).

With `CN(C)C(=O)c1cc(Br)ccc1Cl`, the % bound was 99.9% (inactive).

Consider `FC(F)(F)COc1ccc(-c2n[nH]c(=S)o2)cn1`, for which the % bound is 92.8% (inactive).

With `COC(=O)Nc1ccc(S(=O)(=O)Nc2cc(OC)nc(OC)n2)cc1`, the % bound was 95.6% (inactive).

For `CN(C)c1ccc(/C=C2\SC(=Nc3ccccc3)N(CCO)C2=O)cc1`, the % bound is 92.8% (inactive).

For the compound `CCN1CCN(C(c2cccnc2)c2c(NC(C)=O)sc3c2CCCC3)CC1` (centres undefined), the % bound is 109% (inactive).

Turning to `COc1ccc(CCNC(=O)Nc2ccccc2C)cc1OC`, the % bound is 91.4% (inactive).

Take `CC(C)Nc1ncccn1`: the % bound was 104% (inactive).
